For eight compounds, growth results are on record in PubChem BioAssay (NCI).

What all share (assay): NCI-60 one-dose screen, 48 h (100 = growth as untreated, 0 = no growth, -100 = all killed)
The test system of assay [1] is HCT-15 colon. The following applies: 10 µM unless noted.
Assay [2] relates to HT29 colon. As to conditions: 10 µM unless noted.
Assay [3] concerns SNB-75 CNS. As to conditions: 10 µM unless noted.
The subject of assay [4] is SNB-19 CNS. The following applies: 10 µM unless noted.
The test system of assay [5] is U251 CNS. As to conditions: 10 µM unless noted.
Assay [6] has as its system PC-3 prostate. The following applies: 10 µM unless noted.
For assay [7], the system named is SK-MEL-5 melanoma. The following applies: 10 µM unless noted.
The subject of assay [8] is UACC-62 melanoma. The following applies: 10 µM unless noted.
Assay [9] deals with LOX IMVI melanoma. The following applies: 10 µM unless noted.
For assay [10], the system named is SK-MEL-28 melanoma. The following applies: 10 µM unless noted.
Assay [11] relates to SK-MEL-2 melanoma. As to conditions: 10 µM.
The subject of assay [12] is EKVX NSCLC. As to conditions: 10 µM unless noted.
Assay [13] has as its system SN12C renal. As to conditions: 10 µM unless noted.
Assay [14] has as its system UO-31 renal. The following applies: 10 µM unless noted.
The test system of assay [15] is TK-10 renal. The following applies: 10 µM unless noted.
Assay [16] relates to ACHN renal. The following applies: 10 µM unless noted.
Assay [17] relates to A498 renal. The following applies: 10 µM unless noted.
Assay [18] has as its system CCRF-CEM leukemia. The following applies: 10 µM unless noted.
For assay [19], the system named is MOLT-4 leukemia. As to conditions: 10 µM unless noted.

About 83,000 compounds went through this panel and 20% of them were active in at least one assay; those are over-represented in the sample as a whole.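 The endpoint reported here, percent growth, reads 100 for growth as untreated, 0 for no net growth and -100 for all cells dead.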 Unmarked numbers belong to inactive results. Activity calls are given as the source filed them. Rule for the calls: active = growth percent below 10; inactive = the rest.

As for `Cc1cc(N2CCOCC2)nc(N(CCNc2ccnc3cc(Cl)ccc23)Cc2cccs2)n1`, the growth in assay [1] was 17.8%; in assay [2] it was -43.1% (active); in assay [3], -18.1% (active); in assay [4], 56.5%; in assay [5] it was -10.5% (active); in [6], 24.4%. The growth in assay [7] is -4.8% (active); in [8], -24.6% (active); in [9], -72.1% (active); in assay [10], 11.6%; in assay [11], -39.4% (active); in assay [12] it was 51.5%. For the same compound, the growth in [13] was 42.3%; in [14] it was -8.69% (active); in [15] it was 19.4%; in [16], 1.88% (active); in assay [17], 22.8%; in [18] it was 6.42% (active). The growth in assay [19] is -9.25% (active).
`C=CC(=O)N(C)[C@H]1C[C@H]2OC(C)(C1OC)n1c3ccccc3c3c4c(c5c6ccccc6n2c5c31)C(=O)NC4` (some centres not stated): the growth was -46.5% (active) in assay [1]; 3.17% (active) in [2]; -16.8% (active) in [3]; -1.51% (active) in [4]; -35.8% (active) in assay [5]; 17.5% in [6]. Moreover, the growth was -94.3% (active) in [7]; -28.1% (active) in [8]; -55.6% (active) in assay [9]; 5.52% (active) in assay [10]; -24.6% (active) in assay [11]; 17.9% in assay [12]. The growth was 6.85% (active) in assay [13]; -30.5% (active) in assay [14]; -2.16% (active) in [15]; 12.9% in assay [16]; -38.7% (active) in assay [17]; -7.8% (active) in assay [18]. Further, the growth in assay [19] was -40.1% (active).
For the compound `O=c1[nH]c(N2CCOCC2)nc2scc(-c3ccccc3)c12`, the growth in [1] was 99%; in assay [2], 86.8%; in assay [3], 84.3%; in assay [4], 106%; in assay [5] it was 69.5%; in [6], 94.6%. The growth is 98.7% in [7]; 99.2% in [8]; 100% in assay [9]; 110% in [10]; 81.8% in assay [11]; 53.3% in assay [12]. Further, the growth in assay [13] is 107%; in assay [14], 83.1%; in [15], 86.6%; in [16], 99.3%; in assay [17], 104%; in [18], 101%. The growth in [19] was 90.5%.
`COc1cc(-c2nc(C(=O)Nc3ccc(C)cc3)nn2-c2ccc(F)c(F)c2)cc(OC)c1OC`: the growth in [1] is 94.7%; in assay [2], 75.5%; in [3] it was 84.9%; in [4] it was 104%; in assay [5], 100%; in [6], 96.7%. The growth is 95.8% in assay [7]; 105% in [8]; 99% in assay [9]; 108% in assay [10]; 89.5% in assay [11]; 99.9% in assay [12]. Besides, the growth in [13] was 97.5%; in [14], 72.9%; in assay [15] it was 98.8%; in [16] it was 105%; in assay [17] it was 112%; in [18], 102%. In addition, in [19], the growth was 94.9%.
In the case of `CC1CCC(n2cnc3c(Cl)ncnc32)O1` (configuration not stated), the growth in assay [1] was 103%; in assay [2] it was 110%; in [3] it was 91.9%; in assay [4] it was 82.3%; in [5], 102%; in assay [6] it was 89.6%. The growth was 91% in assay [7]; 104% in [8]; 87.1% in assay [9]; 109% in assay [10]; 109% in assay [11]; 94.5% in assay [12]. Besides, the growth is 110% in [13]; 96.4% in [14]; 88% in [15]; 104% in assay [16]; 124% in assay [17]; 85.8% in assay [18]. Also, in assay [19], the growth is 113%.
Consider `[2H]C1([2H])[C@H](C)O[C@H](C)C([2H])([2H])N1c1ccc(NC(=O)c2cccc(-c3ccc(OC(F)(F)F)cc3)c2C)cn1`, for which the growth in assay [1] is 84.2%; in assay [2], 61.2%; in assay [3], 72.1%; in [4] it was 65.7%; in [5], 65.3%; in [6] it was 62.1%. For the same compound, the growth in [7] was 53.9%; in assay [8], 52.8%; in assay [9], 68.4%; in [10], 89.2%; in assay [11], 56.1%; in assay [12], 61.4%. For the same compound, the growth in assay [13] is 56.6%; in assay [14], 54.5%; in assay [15], 63.6%; in assay [16], 78.1%; in assay [17], 53.9%; in assay [18], 64.3%. Moreover, the growth in [19] was 39.9%.
For `Cc1ccc(N=C2CSc3nnc(-c4csc5c4CCCC5)n3N2)cc1`, the growth was 22.9% in assay [1]; 7.38% (active) in [2]; 56.9% in assay [3]; 35.7% in assay [4]; 23% in [5]; 27.9% in assay [6]. For the same compound, the growth in assay [7] was 19%; in [8], 40.2%; in assay [9], 46.3%; in assay [10] it was 63.2%; in [11], 61.6%; in assay [12], 41.9%. Moreover, the growth in assay [13] was 48.5%; in assay [14] it was 57.9%; in assay [15], 78.9%; in [16], 52%; in assay [17] it was 12.1%; in [18] it was 16.8%. Also, in assay [19], the growth is 23.2%.
For `CCCCN1CCCC[C@@H]1C(=O)N[C@H](C(=O)N(C)[C@H](CCc1nc(C(=O)N[C@@H](Cc2ccccc2)C[C@H](C)C(=O)OC)cs1)C(C)C)C(C)C`, the growth in [1] is 59.4%; in [2], 68.9%; in [3], 75.2%; in [4], 57.9%; in [5], 83.8%; in assay [6] it was 35%. The growth is 53.5% in [7]; 43.6% in [8]; 80% in assay [9]; 76.4% in assay [10]; 68.1% in assay [11]; 65.8% in assay [12]. Moreover, the growth was 82.2% in assay [13]; 52.3% in [14]; 102% in assay [15]; 59.7% in [16]; 61.2% in [17]; 38.8% in assay [18]. Further, the growth in assay [19] is 35.2%.
